# Assay outcomes (PubChem BioAssay)
# A549 tox-1: A549 cytotoxicity, counter-screen for Nrf2 inhibitors. AID 504648. A549 ARE-Fluc cells, CellTiter-Fluor viability, 18-24 h. Potency, µM (top dose mostly 46 µM), for inactives: top-dose activity change, negative = cytotoxicity, hits mostly inhibitors. 390,000 tested, 0.16% active; further: on the % scale 0 is the no-effect control and ±100 the full control effect
#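 Cytotoxicity counterscreen: CellTiter-Fluor fluorescence was measured in A549 ARE_Fluc cells after 18-24 h of compound exposure in a concentration series. The subsequent BugLite luminescent read reports ARE-luciferase activity.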
# Nrf2 activator: Nrf2 pathway activation; 410,000 tested, 0.31% active; Potency, µM (titrated, usually from 46.1 µM), without a hit: top-dose activation, most hits filed as activators; AREc32 ARE-luciferase reporter (MCF7-derived line), luminescence, 24 h; further: % of control where 0% means no effect; nearly all actives have a fitted effect of over 65% in size
#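 Each well held 1000 AREc32 cells, which were incubated with compound for 24 hr at 37 deg C after overnight attachment, and ARE reporter activity was quantified by firefly luciferase luminescence.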
# Nrf2 inh: inhibitors of Nrf2 signaling; A549 ARE-Fluc reporter, luciferase luminescence, 18-24 h; Potency, µM (series often up to 46 µM), without a hit: at the highest dose activity change, negative = inhibition, hits mostly inhibitors; 360,000 tested, 2.1% active; further: on the % scale 0 is the no-effect control and ±100 the full control effect; nearly all actives have a fitted effect of over 60% in size
#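 In this cell-based qHTS, ARE-driven firefly luciferase in A549 cells reports Nrf2 activity; the luminescent signal after BugLite lysis is the measured value, with a prior CellTiter-Fluor read for cell health.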
# Epigenetic derep: regulators of epigenetic silencing causing reporter derepression in mouse cells; murine LDR cells, GFP reporter derepression, 30 h; Potency, µM (doses to about 53.9 µM), for the others: at the top dose GFP activation, usual class: activators; 280,000 tested, 0.2% active; further: % of control where 0% means no effect; nearly all actives have a fitted effect of over 60% in size
#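 GFP-positive cell count by laser-scanning cytometry (objects 20–120 um) after 30 h, 37 C compound exposure of murine LDR cells; reporter is CMV-GFP integrated at a silenced locus, inducible by HDAC or DNMT inhibitors.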
# PINK1 modulator: changes PINK1 expression | 410,000 tested, 0.2% active | AID 624263 | Potency, µM (titrated, usually from 76.6 µM), for the others: at the top dose activation (PINK1 increase), usual class: activators | PINK1 immunofluorescence, high-content cytometry, 24 h; active means well fitted activation curve with a large enough effect; inconclusive means small, poorly fitted or top-dose-only effect; cell line not stated here; further: % of control where 0% means no effect; nearly all actives have a fitted effect of over 65% in size
#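 Measures PINK1 amount and localization on or inside mitochondria by immunofluorescence. Stable cells get compounds at 5 concentrations for 24 hours before fixation and staining; CCCP controls included.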
# FLuc counter 3: counter-screen for Nrf2 inhibitors: firefly luciferase enzyme inhibition; shares compounds with Nrf2 inh; purified firefly luciferase, luminescence inhibition; Potency, µM (doses to about 57.5 µM), inactives show at the highest dose activity change, negative = inhibition, actives largely listed as inhibitors; 1,400 tested, 4% active; AID 720522; further: on the % scale 0 is the no-effect control and ±100 the full control effect; nearly all actives have a fitted effect of over 65% in size
# Target sequence (P08659 whole entry, looked up): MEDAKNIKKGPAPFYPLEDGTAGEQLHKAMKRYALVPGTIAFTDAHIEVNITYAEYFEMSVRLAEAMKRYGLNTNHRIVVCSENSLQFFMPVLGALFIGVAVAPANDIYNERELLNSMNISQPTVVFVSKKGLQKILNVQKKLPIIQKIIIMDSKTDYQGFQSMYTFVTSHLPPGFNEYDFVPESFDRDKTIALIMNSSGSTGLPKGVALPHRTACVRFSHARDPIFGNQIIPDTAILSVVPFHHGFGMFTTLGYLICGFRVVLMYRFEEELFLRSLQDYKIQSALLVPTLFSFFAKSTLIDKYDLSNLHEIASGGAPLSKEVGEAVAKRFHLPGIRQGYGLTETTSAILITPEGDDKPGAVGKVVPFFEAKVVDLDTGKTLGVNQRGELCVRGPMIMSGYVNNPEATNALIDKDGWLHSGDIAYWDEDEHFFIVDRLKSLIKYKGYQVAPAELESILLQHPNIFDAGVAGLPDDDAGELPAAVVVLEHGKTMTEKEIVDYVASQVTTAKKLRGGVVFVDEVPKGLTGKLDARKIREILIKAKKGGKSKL
# A549 tox-2: A549 cytotoxicity, Nrf2 inhibitor counterscreen; shares compounds with Nrf2 inh; A549 ARE-Fluc cells, cytotoxicity counterscreen; Potency, µM (top dose mostly 46.1 µM), for inactives: at the highest dose activity change, negative = cytotoxicity, actives largely listed as inhibitors; 1,400 tested, 2% active; AID 720523;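 further: cells exposed to compounds for 18 to 24 hours; on the % scale 0 is the no-effect control and ±100 the full control effect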
# ARE-Fluc inh: confirmation of Nrf2 inhibitors in A549 ARE reporter cells. shares compounds with Nrf2 inh. A549 ARE-firefly luciferase reporter, luminescence. Potency, µM (doses to about 46.1 µM), inactives show top-dose activity change, negative = inhibition, usual class: inhibitors. 1,400 tested, 74% active; further: on the % scale 0 is the no-effect control and ±100 the full control effect; nearly all actives have a fitted effect of over 65% in size
# * = called active by the depositor; ? = inconclusive; · = not tested or not shown; [ ] = another dose, or the depositor's remark. This is a sample that favours compounds with a hit; in the whole collection about 2.4% have one here. Unless noted, the call rests on the fitted dose curve; in most records, active means well fitted curve in the direction sought with a large enough effect; inconclusive means small, poorly fitted or top-dose-only effect, or another doubt; inactive means no such curve, though single readings can be large; an effect the other way counts as inactive or inconclusive. Potency means the concentration at half of the fitted maximal effect.
SMILES,A549 tox-1,Nrf2 activator,Nrf2 inh,Epigenetic derep,PINK1 modulator,others
COC(=O)[C@H]1[C@@H](c2ccccc2)[C@@]2(c3ccccc3)Oc3ccccc3[C@@]1(O)[C@@H]2O,·,·,·,1.1%[10.1 µM],·,
Oc1ccc2c3c1O[C@H]1c4c(c5ccccc5n4Cc4ccccc4)C[C@@]4(O)C(C2)N(CC2CC2)CC[C@]314,·,·,·,1.1%,·,
O=C(Nc1ccc(Br)cc1)c1cccc(S(=O)(=O)N2CCc3ccccc32)c1,-22.4%,-0.9%,16.4µM*,-1.6%,4.2%,
O=C(Nc1cccc(Cl)c1)N1C[C@H]2C[C@@H](C1)c1cccc(=O)n1C2,10.0%,-0.7%,5.3%,·,0.2%,
COCCCn1c(N)c(C(=O)NCCC(C)C)c2nc3ccccc3nc21,?,0.1%,16.4µM*,1.0%,11.5%[38.3 µM],
C1=C(c2c[nH]c3ccccc23)CCN(Cc2ccccc2)C1,-6.5%,7.1%,6.51µM*,-0.2%,24.4%,
O=C(c1cccc(C(F)(F)F)c1)C1CCCN(Cc2ccccc2O)C1 (stereo not drawn),1.1%,0.3%,-3.6%,-4.9%,-2.3%,
COCCOC(=O)c1c(C)n(C)c2ccc(OC(=O)N(C)C)cc12,-9.0%[1.84 µM],0.0%,2.5%,-9.4%,5.62µM*,
CCC(Oc1ccc(Cl)cc1)C(=O)OC1CC2CCC(C1)N2C (stereo not drawn),·,·,·,0.0%,·,
CC(=O)C1C(N2CC2)CC2C3CC=C4CC(O)CCC4(C)C3CCC21C (stereo not drawn),8.2µM*,8.7%,2.6%,·,-4.5%,
CCOC(=O)c1c(C)n(C(C)C)c2ccc(OC(=O)c3ccc(N4C(=O)CCC4=O)cc3)cc12,-0.1%,0.3%,4.9%,4.4%,-0.9%,
O=C(Nc1ccc2nc3n(c(=O)c2c1)CCCCC3)c1cccc(C(F)(F)F)c1,-16.8%,5.1%,11.6µM*,-6.2%,0.6%,
C=C(C)C(=O)CP(=O)(OCC)OCC,·,·,·,5.7%,·,
O=C(Nc1cccc(Cl)c1)c1cnc2sc(N3CCCC3)nn2c1=O,-0.6%,0.3%,5.17µM*,0.8%,4.1%,FLuc counter 3=-2.8%;A549 tox-2=-11.4%;ARE-Fluc inh=4.61µM*
Cc1[nH]nc2ccc(-c3cncc(OC[C@@H](N)Cc4c[nH]c5ccccc45)c3)cc12,?,-3.3%,5.17µM*,·,-2.0%,FLuc counter 3=-1.2%;A549 tox-2=?
Cc1ccc2c(c1)C(c1ccccc1)=NCC(=O)N2C,-2.6%,2.7%,9.2µM*,·,2.6%,
Cc1cc(C)n(-c2ccc(NN=C(C#N)C#N)cc2)n1,-9.7%,2.5%,?,1.5%,?,
C=C(C)CSc1nnc([C@@H](N)Cc2c[nH]c3ccccc23)o1,0.6%,2.9%,?,-1.0%,-0.5%,
CCOC(=O)CC1c2ccccc2-n2nncc2CN1C (stereo not drawn),6.6%,-0.4%,0.5%,·,1.0%,
CC(C)[C@H]1C(=O)O[C@H](C(C)C)C(=O)N(C)[C@@H](C(C)C)C(=O)O[C@H](C(C)C)C(=O)N(C)[C@@H](C(C)C)C(=O)O[C@H](C(C)C)C(=O)N1C,?,4.3%,3.66µM*,-1.5%,?,
Cc1ccc2c(c1)C(c1ccccc1)=NCC(=O)N2,-0.9%,0.1%[9.22 µM],10.7%,·,4.4%,
CCN(CC)c1ccc(/C=C2\C(=O)NC(=S)N(c3ccc(OC)cc3OC)C2=O)o1,13µM*,5.0%,-20.3%,·,-0.4%,
CC(=O)OC1CC[C@]2(C#N)[C@H]3CC[C@]4(C)[C@H](C5C=CC(=O)O5)CCC4(O)C3CCC2(O)C1 (stereo partly drawn),-15.4%,-4.6%,5.17µM*,·,-0.1%,FLuc counter 3=-1.5%;A549 tox-2=?;ARE-Fluc inh=6.51µM*
CCOc1ccc(-c2cc(C)[n+](CCO)c(-c3ccc(OCC)cc3)c2)cc1,-7.2%,0.2%,11.6µM*,0.9%,0.3%,
O=S(=O)(c1ccc(F)c(F)c1F)N1CCN(c2ncnc3sccc23)CC1,-0.4%,4.9%,13µM*,·,?,
SMILES,A549 tox-1,Nrf2 activator,Nrf2 inh,Epigenetic derep,PINK1 modulator,others
C[C@]12CC[C@H](O)CC1=CCC1C2CC[C@@]2(C)C1C[C@@H](O)[C@@H]2O (stereo partly drawn),9.3%,-0.1%,11.9%,·,-0.5%,
Cc1cc(C)c2c(ccc3cccc[n+]32)c1,?,-0.8%,1.3µM*,·,0.5%,
CCc1ccccc1NC(=O)C1CCCN(c2ncnc3onc(C)c23)C1 (stereo not drawn),-12.9%,0.6%,?,-1.3%,0.1%,
CCCCn1c(N)c(C(=O)OCCOC)c2nc3ccccc3nc21,10.3%,-0.1%,-0.1%,1.0%,-0.2%,
COc1ccc(N2C(=O)/C(=C/c3ccc(N(C)C)o3)C(=O)NC2=S)cc1,?,3.3%,0.4%,·,-2.4%,
CN(C)c1ccc([N+](=O)[O-])c([N+](=O)[O-])c1,?,11.2µM*,-20.1%,·,0.5%,
O=[N+]([O-])c1ccc(CN2CC=C(c3ccccc3)CC2)cc1,-2.2%,0.3%,?,·,0.5%,
CC1CC2CC(=O)C3CCCN4CCCC2[C@]34C1 (stereo partly drawn),·,·,·,-1.7%,-1.0%,
O=c1cccc2n1CC1CC2CN(Cc2cccc(Cl)c2Cl)C1 (stereo not drawn),-3.6%,2.0%,20.6µM*,?,-2.5%[38.3 µM],
COc1ccc(NC(=O)CSc2nc(-c3ccco3)cc(C(F)(F)F)n2)cc1OC,-10.8%,0.1%,1.64µM*,-0.1%,0.2%,FLuc counter 3=-1.7%;A549 tox-2=-8.2%;ARE-Fluc inh=2.31µM*
CS(=N)(=O)CC[C@@H](N)C(=O)O (stereo partly drawn),·,·,·,1.4%[16.9 µM],·,
N#CC(C#N)=NNc1ccc(-n2ccc(C(F)(F)F)n2)cc1,?,-0.1%,16.4µM*,5.7%,?,
COC[C@]12CN(C=O)C3C4C(OC)C1[C@@]3(C1CC3(O)C(OC)C(O)C4(OC(C)=O)C1C3OC(=O)c1ccccc1)[C@@H](OC)CC2O (stereo partly drawn),·,·,·,-4.8%,0.6%,
CC[n+]1c(-c2ccccc2)c2cc(N)ccc2c2ccc(N)cc21,?,-3.3%,14.6µM*,-2.1%,-5.6%,
O=S(=O)(c1ccccc1C(F)(F)F)N1CCN(c2ncnc3sccc23)CC1,-3.8%,2.7%,?,·,-0.6%,
C/C=C1/C[C@@H](C)[C@@](C)(O)C(=O)OCC2=CCN3CC[C@@H](OC1=O)[C@@H]23,-0.1%,·,-16.4%,·,·,
